# Bioassay records: PubChem BioAssay, The Scripps Research Institute Molecular Screening Center
# TEAD-YAP inh: TEAD-YAP interaction inhibition | HEK-TIYL cells, TEAD-Gal4/YAP UAS-luciferase luminescence | 640,000 compounds, 1.4% hits | inhibition, % at 9.12 µM; in the data active means inhibition above about 32%;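 further: 0% = median of test compound wells and 100% = reference inhibitor wells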
# FBW7 act: human FBW7 E3 ligase activation, primary screen | AlphaScreen FBW7–phospho-cyclin E peptide binding, activator screen | normalized activity (activation), % at 26.1 µM | 650,000 compounds, 0.13% hits | AID 1259310; in the data active means normalized activity above about 1.9%;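 further: purified mutant Fbw7 with reduced substrate affinity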
# GPR151 activ: human GPR151 activation. Q8TDV0. PathHunter beta-arrestin GPR151 cells, luminescence. activation, % at 11.2 µM. 650,000 compounds, 1% hits; in the data active means activation above about 4.9%;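 further: 0% = median of compound wells and 100% = cells with positive control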
# MITF primary: blocks human microphthalmia-associated transcription factor | AlphaScreen MITF homodimerization, bead proximity signal | inhibition, % at 2.6 µM | 650,000 compounds, 0.91% hits; in the data active means inhibition above about 50%;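 further: 0% = vehicle wells with protein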
# GPR151 confirm: confirmation of human GPR151 activators; activation, % at 11.2 µM; shares compounds with GPR151 activ; 6,700 tested, under 10 active; GPR151 PathHunter beta-arrestin cells, luminescence, 90 min; % of EA-reagent control over plate median;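 active means mean percent activation across replicates above the confirmation screen cutoff of 4.91%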
# GPR119 ag: GPR119 activation, counter-screen for GPR151 activators. shares compounds with GPR151 activ. GPR119 PathHunter beta-arrestin cells, luminescence, 90 min; 0 = compound-well median, 100 = enzyme-acceptor control. activation, % at 11.2 µM. 6,700 compounds, 0.3% hits. AID 1508611;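 active means mean percent activation in the counterscreen above 29.09%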;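 further: counterscreen on off-target GPR119 to flag nonselective hits from the GPR151 activator screen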
# Target sequence (Q8TDV5 whole entry, looked up): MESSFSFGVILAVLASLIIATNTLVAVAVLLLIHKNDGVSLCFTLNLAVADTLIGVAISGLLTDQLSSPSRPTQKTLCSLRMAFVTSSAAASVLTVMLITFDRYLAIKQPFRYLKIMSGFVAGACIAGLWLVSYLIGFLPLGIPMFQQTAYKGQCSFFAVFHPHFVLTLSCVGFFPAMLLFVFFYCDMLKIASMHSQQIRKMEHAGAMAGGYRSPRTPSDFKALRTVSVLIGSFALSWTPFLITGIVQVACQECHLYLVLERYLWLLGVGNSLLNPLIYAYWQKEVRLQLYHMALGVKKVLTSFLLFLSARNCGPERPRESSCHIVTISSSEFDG
# * = called active by the depositor; . = not tested or not shown; ! = not active in a repeat. Most compounds without a hit are left out; they make up all but 3.5% or so of the library.
SMILES,TEAD-YAP inh,FBW7 act,GPR151 activ,MITF primary,GPR151 confirm,GPR119 ag
CC(C)c1ccc(Cn2ccc3c4c(N)nc(NC5CC5)nc4ccc32)cc1,.,0,6.5*,-4,6.5*,106*
CC(C)C(NS(C)(=O)=O)c1nnc2n1CCN(Cc1cccs1)CC2 (stereo not drawn),-10,0,1,-16,.,.
O=c1nc(SCc2cccc3ccccc23)c2c([nH]1)CCC2,4,0,2,-10,.,.
CCOC(=O)c1c(C)oc2ccc(NS(=O)(=O)c3ccc(Br)cc3)cc12,-9,0,0,-5,.,.
COc1cc(CC(=O)N2CCc3nc(N4CCCC4)[nH]c(=O)c3C2)cc(OC)c1OC,3,0,0,5,.,.
O=C(Nc1c2c(nn1-c1ccc(Cl)cc1)CSC2)c1ccc(Cl)cc1,-15,0,7.7*,8,-1,-13
COc1ccc(O)c(CN(C)CCN(C)C)c1,10,1,7.2*,8,0,-9
Cc1ccc(NCC(=O)N/N=C/c2ccc(O)c(O)c2)cc1,-14,0,0,1,.,.
O=c1cc(CO)oc(C(Nc2ccccn2)c2cccc(Cl)c2)c1O (stereo not drawn),-10,0,5.0*,0,0,12
CC(C)CS(=O)(=O)Nc1ccc2c(c1)CCCN2S(=O)(=O)c1ccc(F)cc1,-10,0,5.2*,-4,0,-2
COc1ccc(NC(=O)c2cc(N3CCN(c4ccc(F)cc4)CC3)nc3ccccc23)cc1Cl,-7,0,0,13,.,.
O=C(Cn1c(=O)n(-c2ccccc2)c(=O)c2oc3ccccc3c21)N1CCCCC1,-6,0,5.1*,5,-1,-3
COc1ccc(C(=O)N2CCN(S(=O)(=O)c3cc4c5c(c3)CCC(=O)N5CCC4)CC2)cc1,7,0,5.7*,2,0,0
Cc1ccn2c(N)c(-c3ccccc3)nc2c1,-8,0,-1,16,.,.
CCOC(=O)c1ccc2c(c1)sc(=NC(=O)C(C)(C)C)n2C,61*,0,6.5*,-16,0,0
COc1ccc(CNC(=O)c2cnn3c(C)c(Cc4cccc(Cl)c4)c(C)nc23)cc1,21,0,1,7,.,.
C/C(=N\NC(=O)CCc1ccccc1)c1ccncc1,-10,0,7.2*,-14,0,1
CC(=O)c1nn(-c2cccc(Cl)c2)cc1C(=O)c1cccs1,-2,0,6.4*,9,0,-8
Nc1cc(=O)[nH]c(SCC(=O)N2CCN(C(c3ccccc3)c3ccccc3)CC2)n1,4,0,9.4*,-5,-1,-9
Brc1ccc(Nc2cccnc2)nc1,0,0,11*,-2,1,4
CCc1ccccc1NC(=O)CCCC(=O)OCC(=O)c1ccc([N+](=O)[O-])cc1,-5,0,5.5*,7,1,-6
CC(C)(C)C(=O)Nc1ccccc1NC(=O)C(C)(C)C,0,0,-1,-14,.,.
CCOc1cc2c3c(c1)C1(OCCO1)C(=O)N3C(C)(C)CC2C (stereo not drawn),-7,0,5.9*,-4,-1,-2
Nc1cc(=O)[nH]c(SCc2cn3ccccc3n2)n1,0,0,5.4*,-4,0,-5
CC(=O)OC(C)(C)C(=O)CCc1ccccc1,14,0,1,11,.,.
SMILES,TEAD-YAP inh,FBW7 act,GPR151 activ,MITF primary,GPR151 confirm,GPR119 ag
CC(C)CCC1(C2CCN(C(=O)c3ccc(OC(C)C)cc3)CC2)NC(=O)NC1=O (stereo not drawn),-9,0,1,-18,.,.
CC1CCCC(C)N1C(=O)NC(=O)c1ccccc1 (stereo not drawn),-2,0,2,-3,.,.
Cn1cccc1CN1CCN(Cc2ccc(Br)cc2)CC1,-8,0,1,45,.,.
CC(C)Cc1ccc(C#N)c(SC2CC(=O)N(c3ccccc3)C2=O)n1 (stereo not drawn),-33,0,7.5*,-7,0,-2
COc1ccccc1CNC(=O)COc1ccccc1,-24,0,4,0,.,.
Cc1cc(-c2nnc3n2CCC3)c(C)n1-c1ccccc1,-12,0,5.7*,10,-1,-2
Cc1ccc(N(C(=O)c2cccc(C)c2)C2C=CS(=O)(=O)C2)cc1 (stereo not drawn),-2,0,0,10,.,.
O=C(Nn1c(=S)[nH]c2ccsc2c1=O)c1ccccc1,-22,0,5.0*,6,1,13
OC1(c2cccc(F)c2)CCN(Cc2ccncc2)CC1,-15,1,6.1*,20,1,17
CCN(CCCNC(=O)CNC(=O)c1nn(-c2ccc(OC)c(OC)c2)c(=O)c2ccccc12)c1cccc(C)c1,28,0,-1,9,.,.
NC(=O)c1nn2c(c1Br)NC(c1ccccc1)CC2C(F)(F)F (stereo not drawn),2,0,-1,-11,.,.
Cc1ccc(C)n1-c1ccc(-c2ccnc(-c3ccncc3)n2)cc1,4,0,5.4*,6,0,0
O=C(/C=C/c1ccccc1)Nc1ccc(Cc2ccc(NC(=O)/C=C/c3ccccc3)c(C(=O)O)c2)cc1C(=O)O,-7,0,0,-5,.,.
CCC1CCCCN1C(=O)c1cn(-c2ccc(Cl)cc2)c(=O)c2ccccc12 (stereo not drawn),-4,0,-1,-1,.,.
COc1ccc(-c2nc(NCc3nc4ccccc4[nH]3)c3ncn(-c4ccsc4)c3n2)cc1,27,0,1,16,.,.
Cc1ccc(N/C=C/C(=O)c2cccs2)cc1C,-24,1,9.6*,7,-2,-20
CCOc1c(S(=O)(=O)NCc2ccco2)ccc(Cl)c1Cl,5,0,6.3*,13,-2,-15
Cc1ccc(-c2csc(NC(=O)CSc3nnc4ccccn34)n2)cc1,6,1,0,3,.,.
CN(Cc1ccccc1)C1(O)C(=O)Nc2ccc([N+](=O)[O-])cc21 (stereo not drawn),5,0,12*,-4,-1,10
COc1ccc(OC)c(N(CC(=O)Nc2ccccc2F)S(C)(=O)=O)c1,6,0,2,2,.,.
CC(C)c1nnc2n1CCN(C(=O)c1cccc(N3CCCC3=O)c1)CC2,-10,0,-1,4,.,.
COc1ccc2oc(C(=O)c3ccc(Cl)cc3)c(N)c2c1,-87,1,0,14,.,.
COc1cc2c(cc1OC)C(C(=O)N1CCCC(C)C1)C1c3ccccc3CCN1C2=O (stereo not drawn),-2,1,-1,23,.,.
